# Article PMC4336329 (PLoS ONE, 2015)
# The campaign covered roughly 310,000 compounds. About 2,200 (0.71%) showed an effect of 50% or more. Effects have a minus sign here. The sample holds strong results, similar compounds and a random draw of the others, so the mix is not that of the screen.
# Target: human ether-à-go-go-related gene (hERG) potassium channel (human, UniProt Q12809)
# Assay: primary screen, population patch clamp on CHO cells stably expressing hERG; higher = less effect of the substance
# Chain of human ether-à-go-go-related gene (hERG) potassium channel (Q12809 whole entry, looked up): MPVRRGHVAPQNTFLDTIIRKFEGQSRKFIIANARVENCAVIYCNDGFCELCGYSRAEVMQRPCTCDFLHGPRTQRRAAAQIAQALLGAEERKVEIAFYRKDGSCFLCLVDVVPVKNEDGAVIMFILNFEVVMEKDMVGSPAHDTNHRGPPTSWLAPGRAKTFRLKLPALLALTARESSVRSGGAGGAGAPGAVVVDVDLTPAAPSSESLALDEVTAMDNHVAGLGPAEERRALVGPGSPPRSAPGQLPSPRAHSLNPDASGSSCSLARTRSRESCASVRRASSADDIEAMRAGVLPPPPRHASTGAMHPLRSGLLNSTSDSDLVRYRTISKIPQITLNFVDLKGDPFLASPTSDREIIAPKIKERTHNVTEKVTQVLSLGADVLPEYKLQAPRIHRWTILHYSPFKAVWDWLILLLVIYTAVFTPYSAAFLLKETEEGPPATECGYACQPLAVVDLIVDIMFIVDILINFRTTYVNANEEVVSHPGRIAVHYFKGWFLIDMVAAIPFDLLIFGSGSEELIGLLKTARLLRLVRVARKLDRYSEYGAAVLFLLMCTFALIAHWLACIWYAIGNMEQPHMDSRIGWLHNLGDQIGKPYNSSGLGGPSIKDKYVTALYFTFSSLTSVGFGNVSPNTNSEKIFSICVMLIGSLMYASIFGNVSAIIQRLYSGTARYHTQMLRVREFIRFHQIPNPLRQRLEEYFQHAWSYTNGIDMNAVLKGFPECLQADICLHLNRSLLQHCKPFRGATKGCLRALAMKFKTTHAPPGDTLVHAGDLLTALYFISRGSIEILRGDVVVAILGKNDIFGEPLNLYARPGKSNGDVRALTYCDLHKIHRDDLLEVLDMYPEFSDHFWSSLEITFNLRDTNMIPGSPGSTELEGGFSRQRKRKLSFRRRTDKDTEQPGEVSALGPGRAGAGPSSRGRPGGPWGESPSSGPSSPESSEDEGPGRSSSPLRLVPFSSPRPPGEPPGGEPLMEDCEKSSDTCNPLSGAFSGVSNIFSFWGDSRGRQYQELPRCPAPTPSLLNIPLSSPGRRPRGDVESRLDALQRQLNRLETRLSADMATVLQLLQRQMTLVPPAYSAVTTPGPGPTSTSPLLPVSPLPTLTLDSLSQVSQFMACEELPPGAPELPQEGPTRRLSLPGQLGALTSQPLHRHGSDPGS
row,Compound,"hERG current change (%, negative = inhibition) at 1uM"
1,Cc1nc2c(ccc3nc(NC(=O)c4ccc(S(=O)(=O)N(C)C)cc4)sc32)s1,16.4%
2,Cc1c(NC(=O)C(C)Oc2ccc(Br)cc2Cl)c(=O)n(-c2ccccc2)n1C (stereo not drawn),-1.81%
3,COc1ccc(C(=O)NCCCSC)cc1OC1CCN(C(C)C)CC1,13.4%
4,COc1ccc(C)cc1NC(=O)CCN1CCN(c2ccccc2)CC1,3.12%
5,CC(C)CC(=O)Nc1ccc2oc(-c3cccnc3)nc2c1,15.3%
6,COCCCNCCC(CCC(C)C)c1ccc2c(c1)OCO2.Cl (stereo not drawn),-85.8%
7,Fc1ccc(C[n+]2c(-c3ccccc3)cc(-c3ccccc3)cc2-c2ccccc2)cc1.[O-][Cl+3]([O-])([O-])[O-],-27.1%
8,COc1cc(N(Cc2ccccc2)Cc2ccccc2)c2ncn(C(C)C)c2c1,8.78%
9,CC(=O)NS(=O)(=O)c1ccc(NC(=O)C(Sc2ccccc2)c2ccccc2)cc1 (stereo not drawn),7.09%
10,COc1ccc(N2C(=O)C(Cl)=C(Nc3ccccc3OC)C2=O)cc1,2.56%
11,CCc1ccc(NC(=O)CCn2nc(C)c(S(=O)(=O)N3CCCCC3)c2C)cc1,4.67%
12,COc1ccccc1N1CCN(C(=O)CCCN2C(=O)c3cccc4cccc(c34)C2=O)CC1.Cl,-89.5%
13,CCOC(=O)N1CCC(NC(=O)C2CCCN(Cc3nc(-c4ccc(CC)cc4)oc3C)C2)CC1 (stereo not drawn),-39.3%
14,CCCCCCCCCCCCCCCC[n+]1cccc2ccccc21.[I-],-23%
15,Cl.O=C1C2C3C=CC(C4CC34)C2C(=O)N1CCCCN1CCN(c2ccc(F)cc2)CC1 (stereo not drawn),-69.2%
16,OCC1(CC2CCCCO2)CCN(C/C=C/c2ccccc2)CC1 (stereo not drawn),-2.99%
17,CCCCCn1c2c(c(=N)c3ccccc31)CCC2.I,-61.5%
18,CCCCNC(=O)C1CCCN1C(=O)Nc1ccccc1 (stereo not drawn),0.208%
19,Cc1occc1C(=O)N/N=C/c1ccc(N(C)C)cc1,15.7%
20,O=Cc1c(NCCc2ccc(F)cc2)c2ccccc2[nH]c1=O,4.06%
21,c1ccc(CSc2nnc3c(n2)OC(c2ccco2)Nc2ccccc2-3)cc1 (stereo not drawn),14.9%
22,O=C(CCN1CCN(C/C=C/c2ccccc2)CC1)Nc1cccc(F)c1,-62.6%

row,Compound,"hERG current change (%, negative = inhibition) at 1uM"
1,CC(C)=CCN1CCN(Cc2cccn2-c2ncccn2)CC1CCO (stereo not drawn),-3.9%
2,CCN(CC)S(=O)(=O)c1ccc(C)c(NC(=O)CN2CCN(C)CC2)c1.O=C(O)C(=O)O,6%
3,OCC1(Cc2cccc(F)c2)CCN(Cc2cccc3nccnc23)CC1,-19.8%
4,O=C(CN1CCN(c2ccccc2)CC1)Nc1ccc(OCc2ccccc2)cc1,13.4%
5,COCCN(CC1CCCN(C2Cc3ccccc3C2)C1)C(=O)c1ccc(C(C)=O)cc1 (stereo not drawn),-51.9%
6,Cc1nc2nc(C)c(CCC(=O)NC3CCCCC3)c(C)n2n1,9.07%
7,Cc1nc(N2CCN(S(=O)(=O)c3ccccc3)CC2)c2cc(-c3ccccc3)sc2n1,2.54%
8,CCCCCn1c(=O)c(C(=O)NCc2ccncc2)c(O)c2ccccc21,2.72%
9,CCOC(=O)C(C)(C)Sc1nc2c(cnn2-c2ccc(Cl)cc2)c(=O)[nH]1,4.97%
10,COCCCNC(=O)c1ccc2c(c1)OCO2,-2.46%
11,O=C(Nc1cnn(Cc2ccc(Cl)cc2)c1)C1CCCC1,-7.77%
12,COc1ccc(NC(=O)C2CCCN(S(=O)(=O)c3ccc(Cl)cc3)C2)cc1OC (stereo not drawn),10.9%
13,CCCc1cc(=O)[nH]c(SCC(=O)N(C)C2CCCCC2)n1,13.3%
14,CC(C)(C)NCC(O)(c1ccc(Cl)cc1)c1ccc(Cl)cc1,13%
15,O=C(CC1C(=O)NCCN1Cc1ccc(Cl)c(F)c1)NC1CCC1 (stereo not drawn),14%
16,O=C(NNS(=O)(=O)c1ccc(F)cc1)c1ccccc1O,13.6%
17,CN1CCN(C(=O)/C(=C/c2ccco2)NC(=O)c2ccccc2)CC1,-37.1%
18,COc1ccc(S(=O)(=O)NCC(c2cccnc2)N2CCN(c3ccccc3)CC2)cc1C (stereo not drawn),-1.72%
19,COc1ccc(CNC(=O)C2(CC3CC(c4ccccc4)=NO3)CCN(C(=O)C3(C)CC3)CC2)cc1 (stereo not drawn),-37.1%
20,CCOC(=O)c1[nH]c2ccc(Br)cc2c1NC(=O)CCN1CCCC(C)C1 (stereo not drawn),-66.8%
21,CC1CN(C)C(C)C/C1=N\Oc1ccc([N+](=O)[O-])cc1.Cl (stereo not drawn),-84.5%
22,C=CCOc1ccccc1CN1CCC(Oc2ccc(C(=O)N3CCCCC3)cc2)CC1,-3.91%

row,Compound,"hERG current change (%, negative = inhibition) at 1uM"
1,COc1ccc(Oc2nc(SC)nc3ccccc23)cc1,2.03%
2,FC(F)(F)c1ccc(-c2noc(CN3CCCN(C4CCCCC4)CC3)n2)cc1,-75.3%
3,CCC1CCCCN1C(=O)c1sc2nc(C)nc(N(CC)CC)c2c1C (stereo not drawn),5.72%
4,Cc1cc(Nc2cccc([N+](=O)[O-])c2)c2ccccc2n1,-36.7%
5,CCOC(=O)c1c(CSc2ccc(C)cc2)n(C)c2cc(Br)c(O)c(CN(C)C)c12.Cl.O,18%
6,O=C(O)C(=O)O.OC(COC(c1ccc(F)cc1)c1ccc(F)cc1)CN1CCCC(C(F)(F)F)C1 (stereo not drawn),14%
7,Cc1ccc(CSCCNS(C)(=O)=O)cc1,10.9%
8,CC(C)(C)NC(=O)c1c(F)c(F)c(F)c(F)c1F,4.34%
9,COc1ccc(-c2oc3ncn(CCN4CCOCC4)c(=N)c3c2-c2ccc(OC)cc2)cc1,-7.75%
10,Cc1ccc(-n2nc(C(=O)N3CCOCC3)cc2-c2ccc(Cl)cc2)cc1,-87.4%
11,COc1cccc(CN2CC(C(=O)NCCCCc3ccccn3)CCC2=O)c1 (stereo not drawn),7.17%
12,CN(Cc1ccccc1)C(=O)N1CCOCC1,17.7%
13,O=C(CN1CCN(Cc2ccccc2F)CC1)Nc1ccccc1Cl,8.26%
14,COc1cccc(Nc2cc(C)nc3ccccc23)c1,-65.2%
15,OCC1(Cc2ccccc2)CCCN(C2CCCC2)C1 (stereo not drawn),-3.43%
16,COc1ccccc1C(=O)N/C(=C/c1ccccc1)C(=O)NC(CCSC)C(=O)O (stereo not drawn),12%
17,CCN1CCN(c2ccc([N+](=O)[O-])cc2C(=O)c2ccc(Cl)cc2)CC1,-58.3%
18,O=C(CSc1nnc(-c2cccnc2)n1Cc1ccco1)c1ccc(Cl)cc1,-21.1%
19,CCc1cc(C(=O)COc2ccc(F)cc2)c(O)cc1O,5.76%
20,O=C(CSc1ccc(-c2cccnc2)nn1)N1CCCCC1,14.1%
21,CCOC(=O)c1oc2ccccc2c1CSc1nnnn1-c1ccc(C)cc1,5.36%
22,CN(C)CCCn1c(SCC(=O)N2CC(=O)Nc3ccccc32)nc2ccccc2c1=O,9.8%

row,Compound,"hERG current change (%, negative = inhibition) at 1uM"
1,CCN1CCc2nc3ccccc3c(C(=O)Nc3ccc(F)cc3)c2C1,-81.6%
2,CCC1Oc2nc(SC)nnc2-c2ccccc2N1C(=O)c1ccccc1 (stereo not drawn),11.8%
3,Cc1cc(Cl)ccc1OCC(O)CN1C(C)CCCC1C.Cl (stereo not drawn),-46.3%
4,CC(C)c1c(C(=O)N/N=C/c2ccccc2C(=O)O)nnn1-c1nonc1N,7.36%
5,O=C(O)c1cccc(O)c1O,8.42%
6,Cc1oc(-c2ccc(Cl)cc2)nc1CN1CCCN(C(=O)c2ccco2)CC1,-57.4%
7,Cc1nc2c(ccc3nc(NC(=O)c4ccc5c(c4)OCCO5)sc32)s1,-86.6%
8,O=C(Nc1ccccc1)c1cc2ccccc2o1,8.25%
9,Oc1c(C=Nc2ccccc2)sc2ccccc12,12.4%
10,CC(CNC(=O)c1ccc(N)cc1)NC(=O)c1ccc(N)cc1 (stereo not drawn),12%
11,O=C1N=c2ccccc2=C1c1sc(=S)n(CC2CCCO2)c1O (stereo not drawn),10.8%
12,CCS(=O)(=O)N1CCN(c2ccnc3cc(Cl)ccc23)CC1,-67.4%
13,COc1cccc(CC2(CO)CCCN(Cc3ccccc3Cl)C2)c1 (stereo not drawn),-12.5%
14,O=c1[nH]c2ccccc2cc1CN(Cc1cccnc1)S(=O)(=O)c1ccc([N+](=O)[O-])cc1,-5.07%
15,CCOC(=O)Cn1nnc(-c2cccc(OC)c2)n1,9.82%
16,CCn1c(=O)c(C(=O)NCCc2ccc(OC)c(OC)c2)c(O)c2ccccc21,8.62%
17,Cc1ccc(N2C(=O)C3CC(c4ccccc4)=C4C5C=CC(C6C(=O)N(c7ccc(C)cc7C)C(=O)C56)C4C3C2=O)c(C)c1 (stereo not drawn),3.95%
18,CCN1C(=C(C#N)C#N)C=Cc2cc(C)ccc21,14.9%
19,Cc1cccc(CSc2ccc3nnc(-c4ccccn4)n3n2)c1,-58.9%
20,COc1ccc(N2CCN(C(=O)C3CCCN(S(=O)(=O)c4cccc5cccnc45)C3)CC2)cc1 (stereo not drawn),5.91%
21,CNc1ccc(/C=C/C(=O)c2cccc3ccccc23)cc1[N+](=O)[O-],7.91%
